Screening data (PubChem)
Rows were chosen to be rich in hits. Some 19% of all compounds tested hit in one or more screens of this group.
TDP1 cell CPT – qHTS for Inhibitors of human tyrosyl-DNA phosphodiesterase 1 (TDP1): qHTS in cells in presence of CPT; chicken DT40 Tdp1-/-;hTDP1 cells + 20 nM CPT, ATP luminescence, 48 h; Potency, µM (titrated, usually from 46.2 µM), hits mostly inhibitors; 420,000 tested, 12% active; AID 686979, 2013; also: nearly all actives have a fitted effect of over 55% in size
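Chicken DT40 Tdp1-/- cells complemented with human TDP1, 400 cells/well, exposed to compounds plus 20 nM camptothecin for at least 48 h at 37 C; viability read as ATP content by CellTiter-Glo luminescence.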
KB-V1 cytotox – qHTS assay for MDR1-selective chemotherapeutics: Primary screen using the drug-selected MDR subline cells KB-V1 | 400,000 tested, 3.4% active | AID 1347076, 2019 | Potency, µM (doses to about 46.1 µM), hits mostly cytotoxic | KB-V1 MDR cells viability, CellTiter-Glo, 72 h; also: nearly all actives have a fitted effect of over 60% in size
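KB-V1 MDR subline cells in DMEM (phenol-red free, 10% FBS) exposed to compounds in qHTS concentration series for 72 h at 37 degrees C. Viability read by CellTiter-Glo luminescence; concentration-effect curves fitted after normalization and correction.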
TDP1 cell noCPT – qHTS for Inhibitors of human tyrosyl-DNA phosphodiesterase 1 (TDP1): qHTS in cells in absence of CPT; AID 686978, 2013; DT40 Tdp1-/- hTDP1 cells, no CPT, ATP luminescence, 48 h; 420,000 tested, 15% active; Potency, µM (top dose mostly 46.2 µM), actives largely listed as inhibitors; also: nearly all actives have a fitted effect of over 55% in size
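Compound effects on proliferation are scored in DT40 Tdp1-/-;hTDP1 cells in the absence of CPT. ATP levels (CellTiter-Glo luminescence) are recorded after a ≥48 hr, 37 °C incubation.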
KB-3-1 tox – qHTS assay for MDR1-selective chemotherapeutics: Primary screen using the parental adenocarcinoma cell KB-3-1 | KB-3-1 viability, CellTiter-Glo ATP luminescence, 72 h | Potency, µM (top dose mostly 46.1 µM), actives largely listed as cytotoxic | 400,000 tested, 1.4% active | AID 1347075, 2019; also: nearly all actives have a fitted effect of over 60% in size
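Multi-concentration cytotoxicity screen in KB-3-1 cells grown in DMEM lacking phenol red with 10% FBS. After 72 h at 37 °C with compound, ATP-dependent luminescence was recorded.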
HT1080NT lethal – qHTS for induction of synthetic lethality in tumor cells producing 2HG: qHTS for the HT-1080-NT fibrosarcoma cell line; AID 686970, 2013; Potency, µM (top dose mostly 46.1 µM), most hits filed as cytotoxic; 360,000 tested, 1.6% active; HT-1080-NT fibrosarcoma viability, CellTiter-Glo ATP luminescence, 48 h;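 also: NT is the 2HG producing partner of a matched IDH1 knockdown line; nearly all actives have a fitted effect of over 55% in size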
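750 cells/well, RPMI + 5% FBS; 2 h settle, compound pin-transfer, 48 h at 37 degrees C. CellTiter-Glo 10 min RT, luminescence. Normalized to DMSO and media-only wells.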
HT1080 IDH1KD tx – qHTS for induction of synthetic lethality in tumor cells producing 2HG: qHTS for the HT-1080-IDH1KD cell line. 360,000 tested, 2% active. HT-1080 IDH1 knockdown viability, ATP luminescence, 48 h. Potency, µM (top dose mostly 46.1 µM), usual class: cytotoxic. AID 686971, 2013
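Knockdown cells (IDH1KD HT-1080) received compounds 2 h after plating at 750 cells/well and were kept 48 h at 37 °C in 5% FBS RPMI. A CellTiter-Glo luminescence read gave % activity for curve fitting.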
Large screens that a line does not name were inactive; ! = not confirmed by another sample. Calls follow the shape of the dose curve; as a rule, active = well fitted curve in the direction sought with a large enough effect; inconclusive = small, poorly fitted or top-dose-only effect, or another doubt; inactive = no such curve, though single readings can be large; an effect the other way counts as inactive or inconclusive.

Cc1cccc(C)c1OCCNC(=O)C(=O)NCc1ccco1	TDP1 cell CPT 1.84µM, KB-V1 cytotox inconclusive, TDP1 cell noCPT 2.31µM, KB-3-1 tox 1.46µM, HT1080NT lethal 1.64µM, HT1080 IDH1KD tx 2.59µM
CCC1(c2ccccc2)NC(=O)N(CC(=O)Nc2ccc3c(C)cc(=O)oc3c2)C1=O (configuration not stated)	TDP1 cell CPT inconclusive, TDP1 cell noCPT inconclusive
Cc1csc(NC(C)c2nc3cc(Cl)c(N4CCCCC4)cc3n2CCOCCO)n1 (configuration not stated)	TDP1 cell CPT inconclusive, TDP1 cell noCPT inconclusive
O=C(c1cccc(F)c1)N1CCC2(CC1)CCN(c1ccc(-c3ccccc3)cc1)CC2	none (no result: KB-V1 cytotox, KB-3-1 tox, HT1080NT lethal, HT1080 IDH1KD tx)
CC1(C(=O)NCCC#N)CCN1C(=O)c1ccccc1CCc1ccccc1 (configuration not stated)	TDP1 cell CPT inconclusive, HT1080NT lethal inconclusive
COc1cccc(C(NC(C)=O)c2nc(-c3ccc4c(c3)OCO4)cs2)c1 (configuration not stated)	TDP1 cell CPT inconclusive
COCCCNC(=O)c1c(NC(=O)Cc2coc3c(C)c(C)ccc23)sc2c1CCCC2	TDP1 cell CPT 16.4µM, TDP1 cell noCPT 16.4µM (no result: HT1080NT lethal, HT1080 IDH1KD tx)
Cc1ccc(-c2cc(-c3n[nH]c(=S)o3)c3ccccc3n2)cc1	TDP1 cell CPT 16.4µM, KB-V1 cytotox inconclusive, TDP1 cell noCPT 20.6µM, KB-3-1 tox inconclusive
O=C(CCCn1c(SCC(=O)c2ccc(Cl)cc2)nc2ccccc2c1=O)NCc1ccco1	TDP1 cell noCPT inconclusive, HT1080NT lethal inconclusive
Cc1ccccc1NC(=O)C(=O)NCC1CCCN1S(=O)(=O)c1cccs1 (configuration not stated)	TDP1 cell noCPT inconclusive
COc1ccc(-c2cc(C(F)(F)F)nc(SCC(=O)N3CC(C)OC(C)C3)n2)cc1OC (configuration not stated)	KB-V1 cytotox inconclusive
O=C(CCCCCn1c(SCC(=O)c2ccccc2)nc2ccccc2c1=O)NCc1ccco1	TDP1 cell CPT 8.2µM, TDP1 cell noCPT 21µM
CCC[C@H]1COCCS(=O)(=O)N1Cc1ccc(F)cc1	KB-V1 cytotox inconclusive (no result: HT1080NT lethal, HT1080 IDH1KD tx)
CN(Cc1ccccc1)C(=O)COC(=O)Cc1ccc(Cl)cc1	KB-V1 cytotox inconclusive, KB-3-1 tox inconclusive
O=C(Cc1cccs1)N/N=C/c1ccccc1	KB-V1 cytotox inconclusive
CCn1c(N2CCN(S(=O)(=O)c3ccc(Cl)cc3)CC2)nc2ccccc21	TDP1 cell CPT 14.6µM, KB-V1 cytotox 8.2µM, TDP1 cell noCPT 14.6µM, KB-3-1 tox inconclusive, HT1080 IDH1KD tx inconclusive
Cc1ccc(C(=O)N2CCN(c3ccccn3)CC2)cc1	none
O=C(Nc1cccc(S(=O)(=O)N2CCCC2)c1)c1ccc2ccccc2n1	TDP1 cell CPT 20.6µM, TDP1 cell noCPT 23.1µM, KB-3-1 tox inconclusive
CN(C1=C(NC(=O)c2ccccc2)C(=O)c2ccccc2C1=O)C1CCS(=O)(=O)C1 (configuration not stated)	TDP1 cell CPT 2.6µM, KB-V1 cytotox inconclusive, TDP1 cell noCPT 2.6µM, KB-3-1 tox inconclusive, HT1080NT lethal inconclusive
COc1cc(NC(=O)c2cnc(N)o2)cc(C(=O)Nc2cccc(C(F)(F)F)c2)c1	TDP1 cell CPT 20.6µM!, TDP1 cell noCPT 13µM!, KB-3-1 tox inconclusive
Cc1nc2cc(NC(=O)[C@@H]3C[C@@H](Sc4ccccn4)CN3Cc3ccc4c(c3)OCCO4)ccc2s1	none (no result: KB-V1 cytotox, KB-3-1 tox, HT1080NT lethal, HT1080 IDH1KD tx)
O=c1c(-c2cccs2)nc2cncnc2n1Cc1ccc(F)cc1	none (no result: KB-V1 cytotox, KB-3-1 tox, HT1080NT lethal, HT1080 IDH1KD tx)
CC(C)(C)N(Cc1ccccc1)C(=O)COC(=O)c1ccccc1SCC(=O)N1CCCC1	TDP1 cell CPT inconclusive, KB-V1 cytotox 21µM, TDP1 cell noCPT inconclusive
